High-throughput results from PubChem.
Rows were chosen to be rich in hits. Some 1.5% of all compounds tested hit in one or more screens of this group.
CCHF vOTU inh-1 = CCHFV vOTU protease inhibition. inhibition, % at 11.5 µM. Pep-AMC fluorescence. AID 651958. 370,000 compounds, 0.55% hits; further: 0% = vehicle wells with enzyme and 100% = no enzyme wells
DUSP3 inh = DUSP3 (human) phosphatase inhibition; P51452; recombinant VHR phosphatase, pNPP absorbance; inhibition, % at 13.3 µM; 290,000 compounds, 0.52% hits; AID 1654; in the data active means inhibition above about 50%
Target sequence (P51452 whole entry, looked up): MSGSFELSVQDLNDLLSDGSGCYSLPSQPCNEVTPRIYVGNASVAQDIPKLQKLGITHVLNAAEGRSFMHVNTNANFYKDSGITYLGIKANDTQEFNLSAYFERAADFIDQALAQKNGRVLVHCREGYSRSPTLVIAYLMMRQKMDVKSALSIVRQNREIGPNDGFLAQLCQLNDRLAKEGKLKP
Sa ugtP lethal = growth inhibition of S. aureus ugtP deletion strain | S. aureus RN4220 ugtP deletion, OD600 growth, 16 h | growth inhibition, % (concentration not given with the values) | 330,000 compounds, 0.54% hits | AID 1259309; in the data active means growth inhibition above about 68%;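 further: plate controls were untreated wells for no effect and antibiotic for full effect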
Sa RN4220 lethal = S. aureus RN4220 growth inhibition. OD600, 16 h. inhibition, % (test concentration not listed). 330,000 compounds, 0.33% hits; in the data active means inhibition above about 85%;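 further: plate controls were untreated cells for no effect and reference antibiotic for full effect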
SSB-PriA inh = inhibitors of Klebsiella pneumoniae PriA binding to SSB C-terminal tail; AlphaScreen SSBct-PriA binding, biotinylated peptide; inhibition, % at 33 µM; 430,000 compounds, 0.6% hits; AID 1272365; in the data active means inhibition mostly above about 37%, no sharp cut-off; inactive means mostly below about 20%;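 further: plate controls were negative control peptide for no effect and reference peptide for full effect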
CCHF vOTU inh-2 = confirmation of CCHF virus vOTU protease inhibitors. shares compounds with CCHF vOTU inh-1. 1,900 compounds, 17% hits. Recombinant CCHFV vOTU, Pep-AMC fluorescence. inhibition, % at 11.5 µM
Starred values were filed as active, the others as inactive. Unless noted, no stated cut-off is given here; in the data, active means inhibition above about 30%; inactive means the rest.

What do the screens show for `CCC[C@@H]1C[C@@H](C(=O)N[C@H]([C@@H](C)O)[C@H]2O[C@H](SC)[C@H](O)[C@@H](O)C2O)N(C)C1` (stereo not given in full)?
CCHF vOTU inh-1: 4; DUSP3 inh: 1

How did O=C(NCc1ccc(C(O)c2ccco2)s1)c1ccc(Cl)s1 (stereo not given) do in these assays?
SSB-PriA inh: 1

How did Cc1ccc(OCCn2cnc(Cl)c2Cl)cc1 do in these assays?
CCHF vOTU inh-1: 5; DUSP3 inh: 33; Sa ugtP lethal: 3; Sa RN4220 lethal: 0; SSB-PriA inh: 22

What do the screens show for `C[C@H]1c2cccc(O)c2C(O)=C2C(=O)[C@]3(O)C(O)=C(C(N)=O)C(=O)[C@@H](N(C)C)[C@@H]3[C@@H](O)[C@@H]21`?
DUSP3 inh: -1; SSB-PriA inh: 4

What do the screens show for `Cc1ccc(Cc2c(-c3cccc(Br)c3)nc3ccc(Cl)cn23)cc1`?
CCHF vOTU inh-1: 40*; CCHF vOTU inh-2: -5

What do the screens show for `CC(C)c1ccc2[nH]c3nc(SCC(=O)NC4CC4)nnc3c2c1`?
CCHF vOTU inh-1: 2; DUSP3 inh: 25; Sa ugtP lethal: -4; Sa RN4220 lethal: 3; SSB-PriA inh: -15

How did O=C1C=CC(=O)c2c(O)c(CO)c(CO)c(O)c21 do in these assays?
CCHF vOTU inh-1: 78*; SSB-PriA inh: 4; CCHF vOTU inh-2: 69*

What do the screens show for `CC1=C(CC(=O)c2ccccc2)C(=O)c2ccccc2C1=O`?
CCHF vOTU inh-1: 40*; DUSP3 inh: 23; Sa ugtP lethal: 15; Sa RN4220 lethal: 20; SSB-PriA inh: 1; CCHF vOTU inh-2: 34*

Results for CC(C)(C)c1ccccc1NC(=O)Nc1nc(C(N)Cc2ccc(F)cc2)cs1 (stereo not given) ?
CCHF vOTU inh-1: 30*; CCHF vOTU inh-2: -23

What do the screens show for `CC(C)C(=O)Nc1ccc(C(=O)N/N=C/c2cc(Br)cc(Br)c2O)cc1`?
CCHF vOTU inh-1: 32*; DUSP3 inh: 16; CCHF vOTU inh-2: -3

Results for CCCCCCN1C[C@H](n2cc(COC(=O)c3ccccc3)nn2)[C@@H](O)C[C@@H]1c1ccc(C)cc1 ?
CCHF vOTU inh-1: 37*; CCHF vOTU inh-2: 8

Results for COc1cc2c(cc1OC)CN(CC(=O)Nc1ccc(C)cc1)CC2 ?
CCHF vOTU inh-1: 30*; DUSP3 inh: -6; Sa ugtP lethal: 2; Sa RN4220 lethal: 2; SSB-PriA inh: -15; CCHF vOTU inh-2: -22

What do the screens show for `CCCCCn1c(NC(=O)c2ccco2)c(S(=O)(=O)c2ccc(C)cc2)c2nc3ccccc3nc21`?
CCHF vOTU inh-1: 71*; DUSP3 inh: 17; Sa ugtP lethal: 4; Sa RN4220 lethal: 0; SSB-PriA inh: 5; CCHF vOTU inh-2: -63

What do the screens show for `O=C(CCN1CCCO1)N1CCCC(N2CCN(c3ccccc3F)CC2)C1` (stereo not given)?
CCHF vOTU inh-1: 21; DUSP3 inh: 35; Sa ugtP lethal: 4; Sa RN4220 lethal: 0; SSB-PriA inh: 15

Results for CCCCOc1ccccc1-c1cc(C(=O)Nc2cc(Cl)c(OC)cc2OC)[nH]n1 ?
SSB-PriA inh: -14

What do the screens show for `CC(=O)N(/N=C1\Sc2ccccc2C1=O)c1ccccc1C`?
CCHF vOTU inh-1: 47*; DUSP3 inh: 23; CCHF vOTU inh-2: 38*

What do the screens show for `C=CCC[C@H](Cc1ccc(F)cc1)C(=O)OC[C@@H](Cc1c[nH]c2ccccc12)NC(=O)[C@H](CC=C)CC(=O)N(CCO)Cc1ccccc1`?
CCHF vOTU inh-1: 35*; SSB-PriA inh: 12; CCHF vOTU inh-2: 7

How did O=S(=O)(c1ccccc1)N(CC(F)(F)F)c1ccc(C(O)(C(F)(F)F)C(F)(F)F)cc1 do in these assays?
CCHF vOTU inh-1: 34*; CCHF vOTU inh-2: 0

What do the screens show for `N#Cc1ccc(NC(=O)CN2C(=O)COc3ccccc32)cc1`?
SSB-PriA inh: 49

What do the screens show for `COc1ccc(NC(=O)COc2cc(C)cc(C)c2)cc1S(=O)(=O)N1CCCCC1`?
CCHF vOTU inh-1: 30*; Sa ugtP lethal: -9; Sa RN4220 lethal: -2; SSB-PriA inh: 0; CCHF vOTU inh-2: -16

How did CC(O)(c1cccc(F)c1)c1nc(/C=C/c2ccccc2)cs1 (stereo not given) do in these assays?
CCHF vOTU inh-1: 17

How did COc1ccc(CCNC(=O)NCCn2ccn3nccc23)cc1 do in these assays?
SSB-PriA inh: 4

Results for COC(=O)N1CCC(CNC(=O)NC(c2ccccc2)c2ccccc2)CC1 ?
SSB-PriA inh: 1

What do the screens show for `CN(C(=S)Nc1cccnc1)c1ccc(O)cc1`?
CCHF vOTU inh-1: 49*; DUSP3 inh: 7; Sa ugtP lethal: -4; Sa RN4220 lethal: 2; SSB-PriA inh: -8; CCHF vOTU inh-2: -15

Results for COCCN1CCCc2ccc(NS(=O)(=O)c3ccccc3Cl)cc21 ?
SSB-PriA inh: 21

Results for Cn1cccc1Cc1nnc(SCC(=O)Nc2ccc3c(c2)OCCO3)n1-c1ccc(F)cc1 ?
CCHF vOTU inh-1: -2; DUSP3 inh: 43; Sa ugtP lethal: 4; Sa RN4220 lethal: 1; SSB-PriA inh: 12

What do the screens show for `C=CC[C@@H](CC(=O)N(CCO)Cc1ccccc1)C(=O)N[C@H](COC(=O)[C@@H](CC=C)CC(=O)OC(C)(C)C)c1ccccc1`?
CCHF vOTU inh-1: 32*; SSB-PriA inh: -19; CCHF vOTU inh-2: 8

What do the screens show for `Cc1cccc(Oc2cc(NC(=O)Cn3cnc([N+](=O)[O-])n3)cc([N+](=O)[O-])c2)c1`?
CCHF vOTU inh-1: 33*; DUSP3 inh: 1; Sa ugtP lethal: 26; Sa RN4220 lethal: 7; SSB-PriA inh: 25; CCHF vOTU inh-2: -3

How did CC[n+]1c(-c2ccccc2)c2cc(N)ccc2c2ccc(N)cc21 do in these assays?
CCHF vOTU inh-1: 91*; SSB-PriA inh: 65; CCHF vOTU inh-2: 90*
